Results filed as inconclusive are left out. Calls of active or inactive are those of the source. Calls follow the shape of the full dose curve.
Test: qHTS Assay for Lipid Storage Modulators (AID 1519); as to activity change, negative = inhibition: % is scaled to controls: 0 for no effect and ±100 for the full control effect
Conditions: Drosophila S3 cells, BODIPY lipid droplet/cell ratio, laser cytometry; at 57.5 µM (top of the series); cells loaded with oleic acid
In short: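 Cells seeded at 5,000 per well were treated with compounds over a concentration series and loaded with oleic acid (400 uM, as added). Lipid droplet fluorescence (488 nm excitation, 500-530 nm channel) was read by laser-scanning cytometry and normalized to 20 uM Triacsin C.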
In the case of `CC(=O)Oc1cccc(O)c1`, the activity change, negative = inhibition is reported as 7.58% (inactive). For `C/C=C/C(=O)N(CC)c1ccccc1C`, the activity change, negative = inhibition was 9.1% (inactive). In the case of `O=C(CCBr)N1CCN(C(=O)CCBr)CC1`, the activity change, negative = inhibition is reported as 9.22% (inactive). In the case of `CCCCCC(C)N` (stereo not drawn), the activity change, negative = inhibition is reported as -8.69% (inactive). For `NC(=O)c1ccc([N+](=O)[O-])cc1Cl`, the activity change, negative = inhibition was -1.34% (inactive). For `O=c1[nH]cnc2nc[nH]c12`, the activity change, negative = inhibition was 6.77% (inactive). For `CN1CCCN=C1COC(=O)C(O)(c1ccccc1)C1CCCCC1` (stereo not drawn), the activity change, negative = inhibition was 5.7% (inactive). For `Cc1cccc(C(=O)O)c1O`, the activity change, negative = inhibition was 6.75% (inactive). For `C1CCN2C[C@@H]3C[C@@H](CN4CCCC[C@@H]34)[C@H]2C1`, the activity change, negative = inhibition was 2.67% (inactive). For `Cc1ccsc1/C=C/C1=NCCCN1C`, the activity change, negative = inhibition was 7.06% (inactive). In the case of `C[C@@H](N)C(=O)O`, the activity change, negative = inhibition is reported as -5.25% (inactive). With `Cc1[nH]c(C)c(Cl)c(=O)c1Cl` the activity change, negative = inhibition was 7.41% (inactive). In the case of `O=C(O)c1cc(=O)c2ccccc2o1`, the activity change, negative = inhibition is reported as 0.609% (inactive). With `C=CCSCC1Nc2cc(Cl)c(S(N)(=O)=O)cc2S(=O)(=O)N1` (stereo not drawn) the activity change, negative = inhibition was 8.24% (inactive). With `C[N+](C)(C)CC[N+]1(C)Cc2c(Cl)c(Cl)c(Cl)c(Cl)c2C1` the activity change, negative = inhibition was 0.877% (inactive). In the case of `CC(C)=CCC/C(C)=C/CO`, the activity change, negative = inhibition is reported as 10.2% (inactive). With `Cc1onc(-c2ccccc2)c1-c1ccc(S(N)(=O)=O)cc1` the activity change, negative = inhibition was 13.7% (inactive). For `CN[C@@H]1[C@H](O)[C@H](NC)[C@H]2O[C@@]3(O)C(=O)C[C@@H](C)O[C@H]3O[C@@H]2[C@H]1O`, the activity change, negative = inhibition was -5.49% (inactive). For `CNCc1ccccc1`, the activity change, negative = inhibition was 4.39% (inactive). For `CC(N)CCCC(C)(C)O` (stereo not drawn), the activity change, negative = inhibition was 4.55% (inactive). With `CC(=O)NCc1c(I)c(NC(C)=O)c(I)c(C(=O)O)c1I` the activity change, negative = inhibition was 14.5% (inactive). With `NS(=O)(=O)c1cc(C2(O)NC(=O)c3ccccc32)ccc1Cl` (stereo not drawn) the activity change, negative = inhibition was 3.99% (inactive). In the case of `COc1ccccc1OCC(O)CO` (stereo not drawn), the activity change, negative = inhibition is reported as 8.3% (inactive).

Same assay, conditions: Drosophila S3 cells, BODIPY lipid droplet/cell ratio, laser cytometry; measured here: cell count channel max response; cells loaded with oleic acid
`CC(=O)Oc1cccc(O)c1` showed a max response of 7.77%. For `CC(=O)N[C@@H](CC(C)C)C(=O)O`, the max response was -13.9%. In the case of `C/C=C/C(=O)N(CC)c1ccccc1C`, the max response is reported as 2.55%. `CC[N+](CC)(CC(=O)Nc1c(C)cccc1C)Cc1ccccc1` gave a max response of -6.23%. With `O=C(CCBr)N1CCN(C(=O)CCBr)CC1` the max response was 16.2%. Compound `CCCCCC(C)N` (stereo not drawn) has a max response of -12.5%. Work on `Cc1cc(NC(=O)C2=C(O)c3ccccc3S(=O)(=O)N2C)no1` yielded a max response of -4.56%. In the case of `C[C@@H]1CCC[C@H](C)N1`, the max response is reported as -4.31%. `NC(=O)c1ccc([N+](=O)[O-])cc1Cl` gave a max response of -11.1%. Work on `O=c1[nH]cnc2nc[nH]c12` yielded a max response of 11.9%. Work on `CN1CCCN=C1COC(=O)C(O)(c1ccccc1)C1CCCCC1` (stereo not drawn) yielded a max response of 7.14%. `Cc1cccc(C(=O)O)c1O` showed a max response of 1.99%. For `C1CCN2C[C@@H]3C[C@@H](CN4CCCC[C@@H]34)[C@H]2C1`, the max response was 14.6%. In the case of `Cc1ccsc1/C=C/C1=NCCCN1C`, the max response is reported as 12.1%. `C[C@@H](N)C(=O)O` showed a max response of -10.1%. `COc1ccc(NS(=O)(=O)c2ccc(N)cc2)nn1` showed a max response of 3.32%. `CCN(CC)CCc1nc(-c2ccccc2)no1` gave a max response of -16%. For `Cc1[nH]c(C)c(Cl)c(=O)c1Cl`, the max response was 4.05%. `O=C(O)c1cc(=O)c2ccccc2o1` showed a max response of 15.2%. In the case of `C=CCSCC1Nc2cc(Cl)c(S(N)(=O)=O)cc2S(=O)(=O)N1` (stereo not drawn), the max response is reported as 6.41%. In the case of `O=C(O)c1ccccc1OP(=O)(O)O`, the max response is reported as 3.1%. `CN/C(=C\[N+](=O)[O-])NCCSCc1csc(CN(C)C)n1` showed a max response of -17.1%. Compound `C[N+](C)(C)CC[N+]1(C)Cc2c(Cl)c(Cl)c(Cl)c(Cl)c2C1` has a max response of -22.8%. For `CC(C)=CCC/C(C)=C/CO`, the max response was 14.3%. In the case of `CCCNC(C)(C)COC(=O)c1ccccc1`, the max response is reported as -4.93%. `Cc1onc(-c2ccccc2)c1-c1ccc(S(N)(=O)=O)cc1` gave a max response of 11.6%. For `O=C(O)COC(=O)Cc1ccccc1Nc1c(Cl)cccc1Cl`, the max response was -9.2%. Work on `CCOC(=O)[C@H](CCc1ccccc1)N[C@@H](C)C(=O)N1CCC[C@H]1C(=O)O` yielded a max response of -1.26%. With `CN[C@@H]1[C@H](O)[C@H](NC)[C@H]2O[C@@]3(O)C(=O)C[C@@H](C)O[C@H]3O[C@@H]2[C@H]1O` the max response was 7.5%. Work on `CNCc1ccccc1` yielded a max response of 16%. For `CC(N)CCCC(C)(C)O` (stereo not drawn), the max response was 25.6%. `CC(=O)NCc1c(I)c(NC(C)=O)c(I)c(C(=O)O)c1I` showed a max response of 17.6%. `CC(C)(C)C(=O)OCOC(=O)[C@@H]1N2C(=O)[C@@H](NC(=O)[C@H](N)c3ccccc3)[C@H]2SC1(C)C` showed a max response of -13%. `NS(=O)(=O)c1cc(C2(O)NC(=O)c3ccccc32)ccc1Cl` (stereo not drawn) gave a max response of 20%. In the case of `COc1ccccc1OCC(O)CO` (stereo not drawn), the max response is reported as -0.08%.

Same assay, conditions: Drosophila S3 cells, BODIPY lipid droplet/cell ratio, laser cytometry; measured here: lipid channel max response; cells loaded with oleic acid
With `CC(=O)Oc1cccc(O)c1` the max response was 18.4%. With `CC(=O)N[C@@H](CC(C)C)C(=O)O` the max response was -14.5%. `C/C=C/C(=O)N(CC)c1ccccc1C` showed a max response of 11.8%. Compound `CC[N+](CC)(CC(=O)Nc1c(C)cccc1C)Cc1ccccc1` has a max response of -4.81%. For `O=C(CCBr)N1CCN(C(=O)CCBr)CC1`, the max response was 29.1%. In the case of `CCCCCC(C)N` (stereo not drawn), the max response is reported as -21.2%. For `Cc1cc(NC(=O)C2=C(O)c3ccccc3S(=O)(=O)N2C)no1`, the max response was -5.22%. Compound `C[C@@H]1CCC[C@H](C)N1` has a max response of -8.89%. Compound `NC(=O)c1ccc([N+](=O)[O-])cc1Cl` has a max response of -9.4%. In the case of `O=c1[nH]cnc2nc[nH]c12`, the max response is reported as 19.1%. Compound `CN1CCCN=C1COC(=O)C(O)(c1ccccc1)C1CCCCC1` (stereo not drawn) has a max response of 15.3%. In the case of `Cc1cccc(C(=O)O)c1O`, the max response is reported as 8.34%. In the case of `C1CCN2C[C@@H]3C[C@@H](CN4CCCC[C@@H]34)[C@H]2C1`, the max response is reported as 18.3%. Work on `Cc1ccsc1/C=C/C1=NCCCN1C` yielded a max response of 23.6%. In the case of `C[C@@H](N)C(=O)O`, the max response is reported as -15.3%. `COc1ccc(NS(=O)(=O)c2ccc(N)cc2)nn1` gave a max response of 3.23%. `CCN(CC)CCc1nc(-c2ccccc2)no1` showed a max response of -19.5%. Work on `Cc1[nH]c(C)c(Cl)c(=O)c1Cl` yielded a max response of 14%. Compound `O=C(O)c1cc(=O)c2ccccc2o1` has a max response of 23.7%. Work on `C=CCSCC1Nc2cc(Cl)c(S(N)(=O)=O)cc2S(=O)(=O)N1` (stereo not drawn) yielded a max response of 6.24%. Work on `O=C(O)c1ccccc1OP(=O)(O)O` yielded a max response of 4.99%. For `CN/C(=C\[N+](=O)[O-])NCCSCc1csc(CN(C)C)n1`, the max response was -17.9%. `C[N+](C)(C)CC[N+]1(C)Cc2c(Cl)c(Cl)c(Cl)c(Cl)c2C1` gave a max response of -20.9%. For `CC(C)=CCC/C(C)=C/CO`, the max response was 29.9%. For `CCCNC(C)(C)COC(=O)c1ccccc1`, the max response was -6.33%. `Cc1onc(-c2ccccc2)c1-c1ccc(S(N)(=O)=O)cc1` showed a max response of 23.9%. In the case of `O=C(O)COC(=O)Cc1ccccc1Nc1c(Cl)cccc1Cl`, the max response is reported as -7.55%. Compound `CCOC(=O)[C@H](CCc1ccccc1)N[C@@H](C)C(=O)N1CCC[C@H]1C(=O)O` has a max response of 0.539%. With `CN[C@@H]1[C@H](O)[C@H](NC)[C@H]2O[C@@]3(O)C(=O)C[C@@H](C)O[C@H]3O[C@@H]2[C@H]1O` the max response was 3.08%. Work on `CNCc1ccccc1` yielded a max response of 24.6%. `CC(N)CCCC(C)(C)O` (stereo not drawn) gave a max response of 35.7%. In the case of `CC(=O)NCc1c(I)c(NC(C)=O)c(I)c(C(=O)O)c1I`, the max response is reported as 37%. `CC(C)(C)C(=O)OCOC(=O)[C@@H]1N2C(=O)[C@@H](NC(=O)[C@H](N)c3ccccc3)[C@H]2SC1(C)C` gave a max response of -12.6%. Compound `NS(=O)(=O)c1cc(C2(O)NC(=O)c3ccccc32)ccc1Cl` (stereo not drawn) has a max response of 27%. Compound `COc1ccccc1OCC(O)CO` (stereo not drawn) has a max response of 10.1%.

Reference: PubChem BioAssay (NCATS)
